NCOA1 inh: inhibitors of human steroid receptor coactivator 1 (SRC1). Q15788. HEK293 GAL4-SRC1 luciferase reporter, luminescence. inhibition, % at 3.6 µM. 360,000 tested, 0.12% active;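 active = inhibition above the campaign mean plus 3 SD, with each screening campaign given its own cutoff, cut at about 60% in these data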
SRC2 inh: human SRC2 (NCOA2) inhibition; Q15596; HEK293 GAL4-SRC2 luciferase reporter, luminescence; inhibition, % at 9 µM; 370,000 tested, 0.17% active; AID 651957;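 active = inhibition above the mean inhibition of all tested compounds plus 3 SD, set per campaign, cut at about 52% in these data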
SRC3 inh: inhibits human SRC3 coactivator. inhibition, % at 3.6 µM. AID 588352. 360,000 tested, 0.17% active. Q9Y6Q9. HEK293 GAL4-SRC3 luciferase reporter, luminescence;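 active = inhibition above a per-campaign cutoff, the mean of all compounds plus 3 SD, cut at about 60% in these data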;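 also: higher means less SRC3-driven luciferase light from the GAL4 reporter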
NR5A2 inv ag: inverse agonists of human LRH-1 (NR5A2). O00482. HEK293T StAR-luciferase reporter, LRH-1 transfected, 24 h. inhibition, % at 3.6 µM. 360,000 tested, 0.13% active;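 active = inhibition above the mean inhibition of all tested compounds plus 3 SD, cut at about 73% in these data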
GalR3 antagonist: blocks the human galanin receptor 3; O60755; HEK293 GalR3-CNG cAMP membrane potential fluorescence; galR3 body fused to GalR1 C-terminus; inhibition, % at 3 µM; 360,000 tested, 0.44% active; AID 651719;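 active = inhibition above the screen-wide average plus 3 SD, cut at about 13% in these data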;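 also: forskolin and galanin both at EC90 stimulate the cells; cAMP rise reported by CNG channel membrane potential dye signal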
Target sequence (O60755 1-299 limits assumed): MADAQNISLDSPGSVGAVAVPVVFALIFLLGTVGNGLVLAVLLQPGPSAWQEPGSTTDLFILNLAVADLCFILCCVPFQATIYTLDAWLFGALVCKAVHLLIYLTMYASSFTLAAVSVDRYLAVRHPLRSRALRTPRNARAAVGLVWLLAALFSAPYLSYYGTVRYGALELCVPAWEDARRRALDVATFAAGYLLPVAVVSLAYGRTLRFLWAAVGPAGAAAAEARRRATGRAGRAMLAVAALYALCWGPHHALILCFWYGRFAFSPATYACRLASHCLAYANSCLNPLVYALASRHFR
COUP-TFII inh: NR2F2 (human) inhibition, primary screen | HEK293T NGFI-A luciferase reporter, luminescence | inhibition, % at 8.6 µM | P24468 | 370,000 tested, 0.7% active;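 active = inhibition above a per-plate cutoff, mean inhibition of test wells between control levels plus 3 SD, cut at about 38% in these data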;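 also: cells cotransfected with COUP-TFII expression vector driving the NGFI-A reporter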
Target sequence (P24468 whole entry, looked up): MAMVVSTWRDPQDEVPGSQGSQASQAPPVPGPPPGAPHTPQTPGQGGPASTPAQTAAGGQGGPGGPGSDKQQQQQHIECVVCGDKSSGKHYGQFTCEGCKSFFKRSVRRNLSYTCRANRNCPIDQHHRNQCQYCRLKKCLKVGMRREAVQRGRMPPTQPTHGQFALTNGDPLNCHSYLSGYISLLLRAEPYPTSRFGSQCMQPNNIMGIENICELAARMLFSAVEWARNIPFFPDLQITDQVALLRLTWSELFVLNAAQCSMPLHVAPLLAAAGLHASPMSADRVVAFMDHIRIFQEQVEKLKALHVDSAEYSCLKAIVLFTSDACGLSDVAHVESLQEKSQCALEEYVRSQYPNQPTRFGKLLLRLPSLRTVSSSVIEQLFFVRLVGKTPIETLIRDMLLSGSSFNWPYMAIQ
GalR3 conf: confirmation of human galanin receptor 3 antagonists | shares compounds with GalR3 antagonist | HEK293 GalR3 CNG cAMP biosensor, membrane potential fluorescence; galR3 fused to GalR1 carboxy tail; challenged with forskolin and galanin at EC90 | inhibition, % at 3 µM | 1,600 tested, 59% active | AID 652245;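 active = inhibition above the primary screen's cutoff, the mean inhibition of all screened compounds plus 3 SD, cut at about 13% in these data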
HEK-CNG parental: acts as nonspecific agonist in parental HEK-CNG cells | shares compounds with GalR3 antagonist | activation, % at 3 µM | HEK293-CNG parental cells, cAMP membrane potential fluorescence; normalised: DMSO wells 0%, forskolin wells 100% | 1,600 tested, 10% active | AID 652268; in the data active = activation above about 1.3%
Gal4-VP16 ctr: counter-screen for COUP-TFII antagonists: inhibitors of VP16 | 2,500 tested, 25% active | shares compounds with COUP-TFII inh | inhibition, % at 8.5 µM | AID 687007 | HEK293 Gal4-VP16 luciferase reporter, luminescence; in the data active = inhibition above about 13%
NR2F2 inh conf: COUP-TFII (NR2F2) inhibition, confirmation assay. shares compounds with COUP-TFII inh. HEK293 NGFI-A luciferase reporter, luminescence. inhibition, % at 8.5 µM. 2,500 tested, 45% active. AID 687008;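 active = mean inhibition over three repeats above a set limit taken from the earlier primary screen, cut at about 38% in these data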
Large screens that a line does not name were inactive (follow-up assays come after a bar, where shown); ! = not active in a repeat. The list is not random: actives were taken first. Their share in the collection is about 1.1%.

CCN(CC)Cc1c(O)ccc2occ(C(=O)c3ccc(OC)cc3)c12	none
O=C1CCC2(CCC(c3ccccc3)CC2)N1CCO (stereo unspecified)	none (no result: NCOA1 inh, SRC3 inh, NR5A2 inv ag, GalR3 antagonist)
CCCCCCCn1c2c(c(=N)c3ccccc31)CCC2	SRC3 inh 64, NR5A2 inv ag 79, GalR3 antagonist 42, COUP-TFII inh 74 | GalR3 conf 58 | HEK-CNG parental 7.3 | Gal4-VP16 ctr 25 | NR2F2 inh conf 75
O=C(OCCN1C(=O)c2cccc3c(N4CCOCC4)ccc(c23)C1=O)c1ccccc1Cl	GalR3 antagonist 15, COUP-TFII inh 66 | GalR3 conf 74 | HEK-CNG parental 2.9 | Gal4-VP16 ctr inactive | NR2F2 inh conf inactive
CCc1ccc(OC)c(S(=O)(=O)Nc2ccc(Cc3ccncc3)cc2)c1	GalR3 antagonist 46, COUP-TFII inh 64 | GalR3 conf inactive | HEK-CNG parental inactive | Gal4-VP16 ctr inactive | NR2F2 inh conf inactive
N#C/C(=C(/O)CCl)c1nnc2n1CCCCC2	none
O=C(CN(Cc1ccco1)C(=O)Cn1nnc(-c2ccc(F)cc2)n1)NC1CCCC1	none
O=C(COC(=O)Cc1c(F)cccc1Cl)NC(=O)c1ccccc1	none
CCN(CC)S(=O)(=O)c1ccc(Cl)c(NC(=O)COC(=O)c2ccc(O)cc2)c1	none
CC(C)N1CCCCC(NC(=O)c2ccc(F)cc2)C1=O (stereo unspecified)	none (no result: NCOA1 inh, SRC3 inh, NR5A2 inv ag, GalR3 antagonist)
CC(C)Oc1ncnc2c1[nH]c1ccccc12	GalR3 antagonist 19, COUP-TFII inh 38 | GalR3 conf inactive | HEK-CNG parental inactive | Gal4-VP16 ctr inactive | NR2F2 inh conf inactive
CCN(CC)C(=O)CC[C@H]1CC[C@]2(CCCN(CC3CC3)C2)O1	none (no result: NCOA1 inh, SRC3 inh, NR5A2 inv ag, GalR3 antagonist)
O=C(NC1CCC1)c1ccc(C#Cc2cccc(F)c2)nc1	none (no result: NCOA1 inh, SRC3 inh, NR5A2 inv ag, GalR3 antagonist)
COC(=O)[C@@H](C)NC(=O)C(Cc1ccc2c(c1)OCO2)NC(C)=O (stereo partly specified)	none (no result: NCOA1 inh, SRC3 inh, NR5A2 inv ag, GalR3 antagonist)
COC(=O)C1CN(Cc2ccc(Cl)cc2)CCS(=O)(=O)N1Cc1cn(Cc2ccccc2)nn1 (stereo unspecified)	none (no result: NCOA1 inh, SRC3 inh, NR5A2 inv ag, GalR3 antagonist)
CC1(C)CC(N2CCCC2)=CC(=[N+]2CCCCC2)C1	GalR3 antagonist 37, COUP-TFII inh 56 | GalR3 conf inactive | HEK-CNG parental inactive | Gal4-VP16 ctr inactive | NR2F2 inh conf 45
CN(C)c1ccc(C#Cc2ccc3cc(CCO)oc(=O)c3c2)cc1	none (no result: SRC2 inh, GalR3 antagonist, COUP-TFII inh)
COc1ccc(-c2noc(C3CCCN(C(=O)NC4CCC(C)CC4)C3)n2)cc1 (stereo unspecified)	none (no result: NCOA1 inh, SRC3 inh, NR5A2 inv ag, GalR3 antagonist)
CCOc1ccc(Oc2ccccc2NC(=O)CSCC(=O)Nc2cc(C)on2)cc1	GalR3 antagonist 40, COUP-TFII inh 50 | GalR3 conf 73 | HEK-CNG parental inactive | Gal4-VP16 ctr inactive | NR2F2 inh conf 38
C=CCN1C(=O)/C(=C2/Sc3ccccc3N2CC)SC1=S	none
CCOc1ccc(Br)cc1/C(C)=N\NC1=NCCN1	GalR3 antagonist 65, COUP-TFII inh 45 | GalR3 conf 80 | HEK-CNG parental 4.9 | Gal4-VP16 ctr inactive | NR2F2 inh conf inactive
CC(C)(C)c1ccc(-c2cn(-c3ccc(Br)cc3)c3[n+]2CCCS3)cc1	NR5A2 inv ag 83, GalR3 antagonist 25, COUP-TFII inh 50 | GalR3 conf 60 | HEK-CNG parental 1.7 | Gal4-VP16 ctr 18 | NR2F2 inh conf inactive
COc1ccc(CN2CCC(C(=O)Nc3ccc(Oc4ccccc4)nc3)CC2)cc1F	GalR3 antagonist 62, COUP-TFII inh 48 | GalR3 conf 101 | HEK-CNG parental inactive | Gal4-VP16 ctr inactive | NR2F2 inh conf inactive
CCN(CC)S(=O)(=O)c1ccc(Cl)c(NC(=O)COC(=O)c2cccn2C)c1	GalR3 antagonist 65, COUP-TFII inh 38 | GalR3 conf inactive | HEK-CNG parental inactive | Gal4-VP16 ctr inactive | NR2F2 inh conf inactive
O=C(Nc1ccc(Oc2ccccc2)cc1)c1csc([C@H]2C[C@H](O)[C@@H](CO)O2)n1	GalR3 antagonist 84, COUP-TFII inh 77 | GalR3 conf 109 | HEK-CNG parental inactive | Gal4-VP16 ctr inactive | NR2F2 inh conf 61
COc1ccc(-[n+]2c(C)cc(/C=C3\Sc4ccccc4N3C)cc2C)cc1	NCOA1 inh 71, SRC3 inh 75, NR5A2 inv ag 98, GalR3 antagonist 82, COUP-TFII inh 82 | GalR3 conf 103 | HEK-CNG parental inactive | Gal4-VP16 ctr inactive | NR2F2 inh conf 67
Cc1ccc(-c2nc(NC(=O)c3nn(C)cc3[N+](=O)[O-])sc2C)cc1C	none
Cc1ccc(CCNC(=O)C(C)n2nc(C)c3c(C)n(-c4ccccc4)nc3c2=O)cc1 (stereo unspecified)	none
CCOc1ccccc1NC(=O)c1ccc(NC(=O)c2ccco2)cc1	none (no result: GalR3 antagonist) | GalR3 conf inactive | HEK-CNG parental inactive
COc1ccc([C@H]2OC(=O)C[C@H]2C(=O)N2CCCC2)cc1OC	none (no result: NCOA1 inh, SRC3 inh, NR5A2 inv ag, GalR3 antagonist)
O=C(c1cccc(F)c1F)N1CCCC(c2nc(-c3cccs3)no2)C1 (stereo unspecified)	none (no result: NCOA1 inh, SRC3 inh, NR5A2 inv ag, GalR3 antagonist)
COc1ccc(CNc2ncccc2[N+](=O)[O-])cc1	none
CCCCCCn1c(NCC)nc2c1c(=O)n(C)c(=O)n2C	GalR3 antagonist 32, COUP-TFII inh 57 | GalR3 conf 77 | HEK-CNG parental inactive | Gal4-VP16 ctr inactive | NR2F2 inh conf 49
C#CCCN([C@H](C(=O)OC)C(C)C)S(=O)(=O)c1ccccc1Br	none (no result: NCOA1 inh, SRC3 inh, NR5A2 inv ag, GalR3 antagonist)
COc1ccc(-c2cn(-c3ccccc3)c3[n+]2CCS3)cc1	GalR3 antagonist 16!, COUP-TFII inh 50 | GalR3 conf inactive | HEK-CNG parental inactive | Gal4-VP16 ctr inactive | NR2F2 inh conf inactive
CCN(CC)S(=O)(=O)c1cccc(NC(=O)COC(=O)c2[nH]c(C)c(C(C)=O)c2C)c1	GalR3 antagonist 28, COUP-TFII inh 62 | GalR3 conf 97 | HEK-CNG parental inactive | Gal4-VP16 ctr inactive | NR2F2 inh conf 60
Cc1ccccc1CCNC(=O)c1ccc(Cl)c(S(=O)(=O)N2CC(C)OC(C)C2)c1 (stereo unspecified)	GalR3 antagonist 107, COUP-TFII inh 67 | GalR3 conf 92 | HEK-CNG parental inactive | Gal4-VP16 ctr inactive | NR2F2 inh conf inactive
Cc1ccc(S(=O)(=O)N(C)Cc2ccc(C(=O)N/N=C/c3ccc(OC(F)F)cc3OC(F)F)cc2)cc1	GalR3 antagonist 80, COUP-TFII inh 70 | GalR3 conf 28 | HEK-CNG parental inactive | Gal4-VP16 ctr inactive | NR2F2 inh conf 74

Source: PubChem BioAssay
